Results from ChEMBL document CHEMBL3433997, “St. Jude Leishmania screening dataset” (2016).

How the values were obtained:
Format in all cases: functional
[1] = target: Solute carrier family 2, facilitated glucose transporter member 1 (Homo sapiens) (UniProt P11166); experiment: ST_JUDE_LEISH: Cytotoxicity at 2uM final concentration against transgenic Leishmania Mexicana promastigotes LmGLUT1 that are glucose transport deficient and complemented with the human glucose transporter GLUT1. Activity is measured by DNA content using SYBR green in vitro
Sequence of Solute carrier family 2, facilitated glucose transporter member 1 (Homo sapiens) (P11166 whole entry): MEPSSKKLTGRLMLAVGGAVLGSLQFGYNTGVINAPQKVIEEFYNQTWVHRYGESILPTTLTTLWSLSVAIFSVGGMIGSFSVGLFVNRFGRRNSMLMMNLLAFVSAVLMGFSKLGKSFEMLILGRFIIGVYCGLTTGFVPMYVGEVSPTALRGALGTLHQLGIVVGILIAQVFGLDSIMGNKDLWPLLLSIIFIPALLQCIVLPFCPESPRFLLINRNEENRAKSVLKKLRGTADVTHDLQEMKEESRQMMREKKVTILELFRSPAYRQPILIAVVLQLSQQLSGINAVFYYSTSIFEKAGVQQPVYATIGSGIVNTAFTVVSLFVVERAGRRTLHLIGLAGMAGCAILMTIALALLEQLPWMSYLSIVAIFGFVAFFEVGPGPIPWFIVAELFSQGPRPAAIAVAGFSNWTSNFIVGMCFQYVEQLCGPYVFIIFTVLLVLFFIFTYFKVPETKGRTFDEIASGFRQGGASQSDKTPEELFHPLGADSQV

[2] = target: Hexose transporter 1 (Plasmodium falciparum) (UniProt O97467); experiment: ST_JUDE_LEISH: Cytotoxicity at 2uM final concentration against transgenic Leishmania Mexicana promastigotes LmPfHT that are glucose transport deficient and complemented with the Plasmodium falciparum hexose transporter. Activity is measured by DNA content using SYBR green in vitro
[3] = target: Glucose transporter (Leishmania mexicana) (UniProt O61059); experiment: ST_JUDE_LEISH: Cytotoxicity at 2uM final concentration against transgenic Leishmania Mexicana promastigotes LmGT2 that are glucose transport deficient and complemented with the L. Mexicana glucose transporter 2. Activity is measured by DNA content using SYBR green in vitro

Compound	inhibition [1]	inhibition [2]	inhibition [3]
CN1CC[C@@H](Oc2cc(NC(=O)Nc3ccccc3Br)ccc2Cl)C1	4.94%	3.71%	2.59%
COc1cccc(CNC(=O)NC2CCN(c3ccnc(Nc4ccc(F)cc4)n3)C2)c1 (stereo not given)	-1.2%	-0.35%	-1.51%
Nc1ccnc(N2CCC(CCOc3cc(C(F)(F)F)nc4c(C(F)(F)F)cccc34)CC2)c1	25.6%	43.4%	10.2%
COc1ccc2ncc(F)c([C@@H](O)CN3CCC(NCc4ccc5c(c4)NCCS5)CC3)c2n1	8.36%	8.01%	-5.06%
COc1cc(NC(=O)/C=C/c2ccccc2OC(F)(F)F)cc(OCCN2CCCCC2)c1	2.6%	1.06%	1.67%
Cc1cccc2nc(-c3ccc(-c4cccc(CNCCc5ccncc5)c4)cc3)[nH]c12	5.55%	3.23%	0.92%
COc1c(C2CCN(CCCCNC(=O)c3ccc(-c4ccc(Cl)cc4)cc3)CC2)ccc2c1C(C)(C)CCC2(C)C	-1.1%	-1.15%	-2.13%
O=C(N[C@@H](Cc1cc(F)cc(F)c1)[C@H](O)CNCc1cccc(C(F)(F)F)c1)c1cc(C2CCCC2)cc(N2CCCC2=O)c1	1.51%	1.51%	1.95%
C=CCc1cc(C2CCN(CCCCNC(=O)c3ccc(-c4ccc(C#N)cc4)cc3)CC2)c(OCC(N)=O)c2c1CCCC2	0.81%	2.67%	3.22%
CCc1cn(C)c2c(N3CCCC3=O)cc(C(=O)N[C@@H](Cc3ccccc3)[C@H](O)CNC(C)(C)c3cccc(C(F)(F)F)c3)cc12	4.78%	3.46%	-1.12%
CCOC(=O)CNC(=O)N(CCN(Cc1ccccc1)C(=O)NCC(=O)OCC)Cc1ccccc1	0.94%	2.07%	1.35%
Cc1cc(N[C@@H](Cc2ccccc2)C(=O)Nc2ccccc2)nc(NCCc2cccnc2)n1	10.6%	11%	9.02%
O=C(Nc1ccc(OC2CCN(Cc3ccccc3)CC2)c(Cl)c1)c1ccsc1	2.2%	2.35%	2.24%
c1ccc(CN2CCC(NCc3ccc(-c4cncc5ccccc45)cc3)CC2)cc1	0.33%	-2.18%	3.84%
CCCCN(Cc1cc(Cl)c(OC)c(OC)c1)c1ccc(C(O)(C(F)(F)F)C(F)(F)F)cc1	1.29%	4.14%	-0.33%
COc1ccc2[nH]ccc(=NN=Cc3ccccc3)c2c1	13.5%	9.86%	5.06%
CCOc1c(N2CCN(CCCCNC(=O)c3ccc(NC(=O)c4ccc(Cl)cc4)cc3)CC2)ccc2ccccc12	0.72%	0.48%	0.9%
CC(Nc1ccc2c(c1)CCC2)C(=O)Nc1cc(C(F)(F)F)ccc1N1CCOCC1 (stereo not given)	14.7%	16.9%	11.1%
O=C(/C=C/c1ccc(Cl)c(Cl)c1)N1CCN(C(=O)Nc2cccc(C(F)(F)F)c2)CC1	5.23%	4.67%	2.79%
COc1ccc(-c2cccc(NC(=O)c3cccc(Cl)c3)c2)cc1CN(C)CCN(C)C	1.29%	0.75%	-1.29%
Cc1ccc(F)c(C(=O)Nc2cccc(-c3nn4ccccc4c3-c3ccnc(Nc4cccc(F)c4)n3)c2)c1F	9.44%	8.92%	6.93%
Cc1ccc(Cc2cnc(CN3CCCCC3)c(O)c2)cc1	-1.22%	-2.99%	0.07%
O=C(Cc1c[nH]cn1)Nc1cccc(-c2cccc(-c3nc4cc(F)ccc4[nH]3)c2)c1	-1.27%	-0.43%	-2.58%
O=C(NCCc1ccccc1)[C@H](Cc1ccccc1)Nc1ccnc(NCC2CCCCC2)n1	-0.55%	2.47%	0.61%

Compound	inhibition [1]	inhibition [2]	inhibition [3]
O=C(NC1CCCCN(Cc2ccccc2O)C1)c1cc(F)cc(F)c1 (stereo not given)	4.28%	5.08%	3.51%
O=C(Nc1ccc(Br)cc1)Nc1ccc(Cn2ncc(N3CCCNCC3)c(Cl)c2=O)cc1	-2.08%	0.01%	2.81%
CN1CCN(c2ccnc3ccc(NC(=O)Nc4cccc5ccccc45)cc23)CC1	1.43%	-0.09%	1.87%
Cc1cc(NCCc2ccccc2)nc(NC(=N)Nc2ccc(Cl)cc2)n1	0.08%	2.1%	-1.21%
CNC(=O)C1Cc2c([nH]c3cc(Br)ccc23)C2(CCN(CCc3ccccc3)CC2)N1 (stereo not given)	2.01%	0.63%	1.83%
CCCCOc1c(CCNCCCCNCCc2cc(OC)c3ccccc3c2OCCCC)cc(OC)c2ccccc12	4.98%	5.5%	2.03%
COc1ccc(CC(=O)NC(CCCN2CCC3(CC2)OCc2ccccc23)c2ccc(Cl)c(Cl)c2)cc1 (stereo not given)	1.2%	2.18%	-0.29%
Cc1ccc2nc3ccccc3c(NCCN3CCN(C)CC3)c2c1	39.1%	50.6%	21.1%
Cc1cc(N[C@@H](CC(C)C)C(=O)NCCc2ccccc2)nc(NCc2ccccc2C)n1	2.23%	4.73%	-0.21%
CCCCCCC(C)c1cc(O)c2c(c1)OC(C)(C)C=C2c1ccncc1 (stereo not given)	1.01%	-0.62%	0.58%
Cc1nc(NCCCn2ccnc2)cc(-c2cncc(-c3ccc(OC(F)(F)F)cc3)c2)n1	5.43%	5.92%	3.04%
COc1cccc(CC(=O)N2CCC(n3c(C)nc4ccc(C)cc43)CC2)c1	1.58%	1.46%	1.1%
c1ccc2[nH]c(CN(Cc3nc4ccccc4[nH]3)Cc3nc4ccccc4[nH]3)nc2c1	-2.76%	1.73%	-0.29%
COc1ccc(CCNC(=O)c2ccccc2O)cc1-c1ccc(C(C)(C)C)cc1	4.03%	2.33%	3.39%
O=C(Nc1ccc(Cl)c(Cl)c1)N(Cc1ccccc1Br)C1CCNCC1	0.5%	3.45%	0.68%
Oc1ccc(C2CNCCc3c2cc(O)c(OCc2ccccc2)c3Cl)cc1 (stereo not given)	-0.07%	-1.5%	2.54%
CC(Oc1ccc(NC(=O)c2cccs2)cc1)C(=O)c1ccc(Cl)cc1 (stereo not given)	11.3%	10%	7.25%
C/C(=C\C(=O)NC1CC1)c1ccccc1OCc1ccccc1	0.29%	-2.11%	3.94%
O=C(Nc1ccc(CC(=O)N2CCc3cc(Cl)c(N4CCN(C/C=C/c5ccccc5)CC4)cc32)cc1)Nc1cccc([N+](=O)[O-])c1	1.73%	1.25%	1.93%
O=C(/C=C/c1ccc(Cl)c(Cl)c1)NCCCCCN1CCC(NC(=S)Nc2ccc(Cl)cc2Cl)CC1	8.85%	9.09%	7.71%
c1ccc(COc2ccc(Cn3ccc(-c4ccc(-n5ccnc5)cc4)n3)cc2)cc1.c1ccc(COc2ccc(Cn3nccc3-c3ccc(-n4ccnc4)cc3)cc2)cc1	0.24%	1.54%	1.48%
Cc1cccc2nc(-c3cccc(-c4ccc(NC(=O)C5CCN(C)CC5)cc4)c3)[nH]c12	5.38%	2.27%	7.2%
COc1ccc2c(CNCCCCCCNCc3c(OC)ccc4cc(OC)ccc34)c(OC)ccc2c1	109%	107%	112%
FC(F)(F)c1cccnc1N1CCC(Nc2nc3cc(Cl)ccc3[nH]2)CC1	5.58%	1.96%	3.47%

Compound	inhibition [1]	inhibition [2]	inhibition [3]
C#CCNCc1ccc(-c2ccc(-c3nc4cc(C(F)(F)F)ccc4[nH]3)s2)cc1	0.44%	-0.12%	-1.09%
CC[C@H](C)CNC(=O)c1ccnc(-c2cccc(CN3CCC(N4CCCC4)CC3)c2)c1	0.78%	-0.95%	0.7%
COc1ccc2ncc(F)c(CCN3CCC(NCc4cc(C)c5c(c4)OCCO5)CC3)c2n1	11.1%	15.4%	5.07%
COc1ccc(OCCn2cc(C(=O)c3ccco3)c3ccccc32)cc1	3.1%	1.5%	2.42%
Cc1cc(NC(=O)Nc2ccc(C(C)C)cc2)c2ccccc2n1	0.71%	3.51%	-0.45%
O=C(NCC1CCN(C/C=C/c2ccccc2)CC1)Nc1ccc(Oc2ccccc2)cc1	6.42%	8.3%	2.71%
O=C(NCCCCN1CCC(c2ccc3c(c2OCCCO)CCCC3)CC1)c1ccc(-c2ccc(C(F)(F)F)cc2)c(CO)c1	-0.96%	-0.59%	-0.61%
COc1ccc(NC(=O)Nc2cccc(-c3cccc(-c4nc5cccc(C)c5[nH]4)c3)c2)cc1	-1.25%	-0.57%	-1.79%
COc1c(C2CCN(CCN3CCC(CNC(=O)c4ccc(-c5ccc(C#N)cc5)cc4)CC3)CC2)ccc2c1CCCC2	3.97%	8.83%	8.54%
CCN(CC)CCCC(C)N/C(=N\c1ccccc1Br)Nc1ccc(C#N)cc1O (stereo not given)	1.03%	0.06%	-1.67%
CCCCCCCCCCNCC(O)c1ccc(O)c(C(=O)OC)c1 (stereo not given)	-0.21%	1.42%	0.52%
Cc1cc(Cl)c(Cl)cc1NC(=O)Nc1cccc(C(F)(F)F)c1	1.27%	-0.59%	-0.28%
O=C(Nc1ccc(F)cc1)c1nc2ccccc2nc1Cl	4.1%	3.68%	4.22%
Cc1[nH]c(C)c(-c2ccc(-c3ccc(Cl)cc3)cc2)c(=O)c1Cl	-0.9%	0.3%	1.13%
OC(c1cccc(OCc2ccccc2)c1)C1CN(CCc2ccccc2)CCC1(O)c1ccccc1 (stereo not given)	-1.45%	-0.62%	-0.2%
Cc1ccc2[nH]c(C)cc(=NN=Cc3ccccc3Cl)c2c1	2.11%	3.39%	0.08%
Clc1cc2c(Nc3ccc(Oc4ccccc4)cc3)ccnc2cc1-c1ccc(CNCCN2CCOCC2)o1	-1.44%	-0.57%	-0.03%
CCN(CCCN1CCCCC1)c1cc(C)nc(Nc2cc(Cl)ccc2C)n1	1.18%	1.77%	1.67%
O=C(Nc1cccc(N2CCC(NCCCc3ccncc3)CC2)c1)c1cccc(C(F)(F)F)c1	3.33%	5.68%	4.83%
COc1ccc(-c2ccc(S(=O)(=O)Nc3cc4c(cc3OC(C)C)CCN(C)CC4)cc2)cc1	1.81%	2.48%	1.21%
COc1ccc2ncc(Cl)c(CCN3CCC(NCc4ccc5c(n4)NC(=O)CS5)CC3)c2c1	7.16%	11%	2.97%
O=C(N[C@H](Cc1ccc(Cl)cc1)C(=O)N1CCN(c2ccnc3cc(Cl)ccc23)CC1)[C@H]1Cc2ccccc2CN1	0.9%	-0.43%	-2.58%
